Screens (PubChem BioAssay)
A selection: hits, their analogues and other compounds. The true share with any hit is near 3.3%.
SMARCA2 act = SMARCA2 function activation, primary screen | MG213 cells, MMTV-luciferase reporter, dexamethasone, overnight | activation, % at 9.1 µM | 1% of 370,000 active; in the data active = activation above about 7.8%
697 NFkB inh = lowers PMA/ionomycin-induced NF-kB signal in 697 B cells. 0.33% of 330,000 active. 697 B-cell NF-kB luciferase reporter, 16 h. inhibition, % at 4 µM; in the data active = inhibition above about 35%
Jurkat NFkB inh = lowers PMA/ionomycin-induced NF-kB signal in Jurkat cells; PMA/ionomycin-induced NF-kB luciferase reporter, luminescence; inhibition, % at 4 µM; 0.53% of 330,000 active; AID 435003; in the data active = inhibition above about 50%
Gli-Sufu antag = blocks Gli-Sufu signaling in a luciferase reporter; Sufu-KO-LIGHT fibroblasts, Gli luciferase reporter luminescence; inhibition, % at 5 µM; 0.74% of 340,000 active;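 active = inhibition above about 55%, limit read from the data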
esBAF inh = blocks esBAF chromatin remodeling in mouse ES cells. reporter increase, % at 12.5 µM. Bmi1-luciferase knock-in reporter, 24 h; 100% = twice the neutral-well signal. 2% of 350,000 active. AID 602393; in the data active = activation above about 40%;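 note: a rise in the Bmi1 reporter signal indicates esBAF inhibition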
Gli-Sufu confirm = confirmation of Gli-SUFU pathway antagonists; 40% of 2,500 active; shares compounds with Gli-Sufu antag; Sufu-KO-LIGHT cells, Gli luciferase reporter, luminescence; inhibition, % at 5 µM; AID 602428;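 active = mean inhibition at 5 µM reaching about 45%, limit read from the data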
Gli cytotox = cytotoxicity counter-screen for Gli-SUFU antagonists. shares compounds with Gli-Sufu antag. Sufu-KO-LIGHT cells cytotoxicity, ATP luminescence. cytotoxicity, % at 5 µM. 32% of 2,500 active. AID 651994;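 active = mean cytotoxicity at 5 µM above about 25%, limit read from the data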;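 note: cells exposed to compound overnight for roughly 16 to 18 hours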
Wnt3a cs = inhibits Wnt3a reporter, counter-screen for Gli-SUFU antagonists; inhibition, % at 6.25 µM; shares compounds with Gli-Sufu antag; 20% of 2,500 active; Wnt-LIGHT cells, Wnt3a-driven luciferase reporter, luminescence;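 active = mean inhibition above about 25%, limit read from the data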
Large screens that a line does not name were inactive (follow-up assays come after a bar, where shown).

O=c1[nH]c(C2CCN(S(=O)(=O)c3ccc(C(F)(F)F)cc3)CC2)nc2c1nnn2Cc1cccc(F)c1	Gli-Sufu antag 56 | Gli-Sufu confirm inactive | Gli cytotox 25 | Wnt3a cs inactive
COc1cccc(-c2ccc3c(c2)O[C@@H](CN(C)C)[C@H](C)CN([C@@H](C)CO)S3(=O)=O)c1	none (no result: SMARCA2 act, 697 NFkB inh, Jurkat NFkB inh, Gli-Sufu antag)
CO[C@@H]1CN(C)C(=O)c2ccc(NS(=O)(=O)CC(F)(F)F)cc2OC[C@@H](C)NC[C@@H]1C	none (no result: SMARCA2 act, 697 NFkB inh, Jurkat NFkB inh, Gli-Sufu antag)
O=C(C[C@@H]1CC[C@@H]2[C@H](COC[C@H](O)CN2S(=O)(=O)c2ccc(F)cc2)O1)N[C@@H]1CCN(Cc2ccccc2)C1	none (no result: SMARCA2 act, 697 NFkB inh, Jurkat NFkB inh, Gli-Sufu antag)
N#Cc1ccc(COC(=O)C2CCC(=O)N2)cc1 (stereo not given)	Gli-Sufu antag 99 | Gli-Sufu confirm inactive | Gli cytotox inactive | Wnt3a cs inactive
CC1=NN(C(N)=S)C(=O)C1N=Nc1ccc(Cl)cc1 (stereo not given)	none
Cn1c(CNC(=O)CNC(=O)c2ccccc2F)cc(=O)n(C)c1=O	none | Gli-Sufu confirm inactive | Gli cytotox inactive | Wnt3a cs inactive
N/C(=N\OC(=O)c1ccc(Cl)cc1Cl)c1cccnc1	none
COc1ccc(NS(=O)(=O)c2cccc(NC(=O)c3ccc(S(=O)(=O)N4CCCCCC4)cc3)c2)cc1	Gli-Sufu antag 61 (no result: SMARCA2 act, esBAF inh) | Gli-Sufu confirm 63 | Gli cytotox inactive | Wnt3a cs 28
O=C(c1cc2ccccc2oc1=O)N(Cc1ccc(F)cc1)C1CCS(=O)(=O)C1 (stereo not given)	esBAF inh inconclusive
Cc1cc(/C=N/n2cnnc2)c(C)n1-c1ccc(OCc2ccc(F)cc2)cc1	Gli-Sufu antag 74 | Gli-Sufu confirm 74 | Gli cytotox 28 | Wnt3a cs inactive
C[C@@H]1CN([C@@H](C)CO)C(=O)c2cccc(NC(=O)C3CC3)c2O[C@@H]1CN(C)S(=O)(=O)c1cccs1	none (no result: SMARCA2 act, 697 NFkB inh, Jurkat NFkB inh, Gli-Sufu antag)
CCOc1ccc(OCc2ccc(C(=O)N/N=C(\C)c3ccccn3)cc2)cc1	Gli-Sufu antag 83 (no result: 697 NFkB inh, Jurkat NFkB inh, esBAF inh) | Gli-Sufu confirm 91 | Gli cytotox 42 | Wnt3a cs 72
Cc1noc(C)c1NC(=O)N(C)C[C@H]1Oc2ccc(NC(=O)Nc3cccc4ccccc34)cc2CC(=O)N([C@H](C)CO)C[C@H]1C	none (no result: SMARCA2 act, 697 NFkB inh, Jurkat NFkB inh, Gli-Sufu antag)
CCO[C@H]1OC(C(=O)N2CCOCC2)=C[C@@H](C2CC2)[C@@H]1CCCO	Gli-Sufu antag 99 | Gli-Sufu confirm inactive | Gli cytotox inactive | Wnt3a cs inactive
CCOC(=O)CN1C(=O)/C(=C/c2ccccc2Br)Oc2ccccc21	Gli-Sufu antag 57.2 | Gli-Sufu confirm inactive | Gli cytotox inactive | Wnt3a cs inactive
CC(C)NC(=O)N[C@@H]1C=C[C@@H](CC(=O)NCc2ccc(Oc3ccccc3)cc2)O[C@@H]1CO	none (no result: SMARCA2 act, 697 NFkB inh, Jurkat NFkB inh, Gli-Sufu antag)
Cc1ccc(NC(=O)CN2C(=O)C3C4C=CC(C4)C3C2=O)cc1 (stereo not given)	none (no result: esBAF inh)
COCC(=O)N1C[C@H](C)[C@@H](OC)CN(C)C(=O)c2ccc(NC(=O)Nc3cccc(F)c3)cc2OC[C@H]1C	none (no result: SMARCA2 act, 697 NFkB inh, Jurkat NFkB inh, Gli-Sufu antag)
CCc1nc(C)cn1S(=O)(=O)c1cc(C)c(OC)c(C)c1C	Gli-Sufu antag 60 | Gli-Sufu confirm 52 | Gli cytotox 30 | Wnt3a cs 55
CCCN(C)C[C@@H]1Oc2cc(C#CC3CCCC3)ccc2S(=O)(=O)N([C@@H](C)CO)C[C@H]1C	none (no result: SMARCA2 act, 697 NFkB inh, Jurkat NFkB inh, Gli-Sufu antag)
CCC1(O)CC2CN(CCc3c([nH]c4ccccc34)C(C(=O)OC)(c3cc4c(cc3OC)N(C=O)C3C(O)(C(=O)OC)C(OC(C)=O)C5(CC)C=CCN6CCC43C65)C2)C1 (stereo not given)	none (no result: 697 NFkB inh, Jurkat NFkB inh, esBAF inh) | Gli-Sufu confirm 63 | Gli cytotox 65 | Wnt3a cs inactive
NNC(=O)c1cc2ccccc2cc1O	Gli-Sufu antag 61 (no result: esBAF inh) | Gli-Sufu confirm 72 | Gli cytotox inactive | Wnt3a cs 83
COc1cc(/C=C2/NC(=O)N(c3cccc(Cl)c3)C2=O)ccc1O	Gli-Sufu antag 75.0 (no result: esBAF inh) | Gli-Sufu confirm 80.2 | Gli cytotox inactive | Wnt3a cs 45.8
O=c1[nH]c(=O)n(Cc2ccco2)c2c1C(C(F)(F)F)(C(F)(F)F)N=C(c1ccc(F)cc1)N2	none | Gli-Sufu confirm 65 | Gli cytotox inactive | Wnt3a cs 62
CC(=O)c1c(C)[nH]c(C(=O)OCC(=O)Nc2cccc(S(=O)(=O)N3CCCC3)c2)c1C	Gli-Sufu antag 58 | Gli-Sufu confirm 53 | Gli cytotox inactive | Wnt3a cs inactive
CC(NC(=S)Nc1ccc(OC(F)F)c(Cl)c1)C(C)(C)C (stereo not given)	none
C[C@@H]1CN([C@@H](C)CO)C(=O)c2cc(NS(=O)(=O)c3ccccc3)ccc2O[C@H]1CN(C)C(=O)NC1CCCCC1	none (no result: SMARCA2 act, 697 NFkB inh, Jurkat NFkB inh, Gli-Sufu antag)
CC1(C)Cc2c(cnn2-c2ccc(F)cc2)C(NC(=O)CN2CCCC2=O)C1 (stereo not given)	none
C[C@@H]1CN([C@H](C)CO)C(=O)c2cc(-c3ccccc3F)cnc2O[C@H]1CN(C)C	none (no result: SMARCA2 act, 697 NFkB inh, Jurkat NFkB inh, Gli-Sufu antag)
O=C(CCC1CCCCC1)Nc1cccnc1	Gli-Sufu antag 56 | Gli-Sufu confirm inactive | Gli cytotox inactive | Wnt3a cs inactive
O=C(CSc1ncccc1-c1nc2ccccc2[nH]1)NCc1ccco1	Gli-Sufu antag 58 (no result: esBAF inh) | Gli-Sufu confirm inactive | Gli cytotox 27 | Wnt3a cs inactive
COc1ccc(/C=N/NC(=O)c2cccc([N+](=O)[O-])c2)cc1O	none (no result: esBAF inh)
O=C(CN1C(=O)c2cccc3cccc1c23)N1CCN(c2ccccc2)CC1	Gli-Sufu antag 92.7 | Gli-Sufu confirm inactive | Gli cytotox inactive | Wnt3a cs inactive
CNC(=O)C[C@@H]1CC[C@@H]2[C@H](COc3ccc(NC(=O)c4ccccc4OC)cc3C(=O)N2C)O1	none (no result: SMARCA2 act, 697 NFkB inh, Jurkat NFkB inh, Gli-Sufu antag)
CO[C@H]1CN(C)C(=O)c2cc(NC(=O)C3CCCC3)ccc2OC[C@H](C)N(C)C[C@@H]1C	none (no result: SMARCA2 act, 697 NFkB inh, Jurkat NFkB inh, Gli-Sufu antag)
COc1ccc(C2C3=C(CC(C)(C)CC3=O)Nc3c2c(=O)n(C)c(=O)n3C)cc1OC (stereo not given)	Gli-Sufu antag 58 (no result: esBAF inh) | Gli-Sufu confirm inactive | Gli cytotox 29 | Wnt3a cs inactive
CC(Oc1ccc(Br)cc1Br)C(=O)Nc1cccnc1Cl (stereo not given)	none | Gli-Sufu confirm inactive | Gli cytotox inactive | Wnt3a cs inactive
COc1ccc(C(=O)C(CN2CCOCC2)c2ccccc2)cc1F (stereo not given)	none (no result: 697 NFkB inh, Jurkat NFkB inh) | Gli-Sufu confirm inactive | Gli cytotox inactive | Wnt3a cs inactive
CCOc1cccc(-c2c(C(=O)N/N=C(\C)c3ccccn3)nnn2-c2nonc2N)c1	Gli-Sufu antag 75 (no result: 697 NFkB inh, Jurkat NFkB inh) | Gli-Sufu confirm 86 | Gli cytotox 51 | Wnt3a cs 88
Cn1c(=Nc2ccccc2)sc2ccccc21	none
CO[C@H]1CN(C)C(=O)c2cc(NC(=O)C3CC3)ccc2OC[C@@H](C)N(C(=O)C2CCCCC2)C[C@@H]1C	none (no result: SMARCA2 act, 697 NFkB inh, Jurkat NFkB inh, Gli-Sufu antag)
O=C(Nc1cccc(F)c1)N1C[C@H]2[C@@H](c3ccccc31)[C@H](CO)N2C(=O)Cc1ccccc1	none (no result: SMARCA2 act, 697 NFkB inh, Jurkat NFkB inh, Gli-Sufu antag)
COc1ccc(NS(=O)(=O)c2ccc(N3CCOCC3)c(N)c2)cc1	Gli-Sufu antag 62 | Gli-Sufu confirm 61 | Gli cytotox 26 | Wnt3a cs 28
Cn1nc(C(C)(C)C)cc1C(=O)NCc1ccc2c(c1)OCO2	Gli-Sufu antag 68 | Gli-Sufu confirm 68 | Gli cytotox 30 | Wnt3a cs 43
Cc1ccc(S(=O)(=O)N(C)C[C@@H]2OCCCC[C@H](C)Oc3ccc(NC(=O)C4CCCCC4)cc3C(=O)N([C@H](C)CO)C[C@H]2C)cc1	none (no result: SMARCA2 act, 697 NFkB inh, Jurkat NFkB inh, Gli-Sufu antag)
